Results: PubChem BioAssay (Tox21)
The source made the active and inactive calls. Calls come from the whole dose curve; as a rule, active = well fitted curve in the direction sought with a large enough effect in the repeat runs; inconclusive = weak or mixed curves; inactive = flat fitted curve, though single readings scatter.

Assay: qHTS assay to test for compound auto fluorescence at 460 nm (blue) in HEK293 cell free culture (AID 720681)
Conditions: cell-free medium, autofluorescence 405/460 nm (blue); series mostly up to 91.3 µM; fluorescence, % of fluorescent control: at the top concentration
How it was run: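 Blue fluorescence (Ex 405/Em 460 nm, triamterene-equivalent) was read immediately after pin transfer of compound or DMSO into medium (DMEM, 10% FBS) without cells.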
% is set by controls: 0 for no effect and ±100 for the full control effect.

SMILES	fluorescence, % of fluorescent control
Cc1c(NC(=O)c2cccnc2)c(=O)n(-c2ccccc2)n1C	-0.0145% [at 18.6 µM] (inactive)
CN(C)CC/C=C1/c2ccccc2COc2ccc(CC(=O)O)cc21	0.111% [at 46 µM] (inactive)
COc1cc2c(cc1OC)C(=O)C(CC1CCN(Cc3ccccc3)CC1)C2 (configuration not stated)	0.0548% [at 46 µM] (inactive)
O=C(O)CNC(=O)CNC(=O)CNC(=O)CSC(=O)c1ccccc1	-0.121% [at 46 µM] (inactive)
O=C(CCCCC(=O)Nc1c(I)cc(I)c(C(=O)O)c1I)Nc1c(I)cc(I)c(C(=O)O)c1I	0.0691% [at 46 µM] (inactive)
CC12CCC(C1)C(C)(C)C2O (configuration not stated)	-0.402% (inactive)
C=C(C)C1CC=C(C)C(=O)C1 (configuration not stated)	0.0316% (inactive)
O=[N+]([O-])c1c(Cl)cc(Cl)cc1Cl	-0.185% (inactive)
Cc1cc(C)c(C(=O)O)c(C)c1	-0.0087% (inactive)
Cc1c(Cl)cccc1Cl	0.111% (inactive)
ONc1ccccc1	-0.0385% [at 95.7 µM] (inactive)
N[C@@H](CSCCCO)C(=O)O	-0.0366% [at 46 µM] (inactive)
C=CCN1C[C@H](C(=O)N(CCCN(C)C)C(=O)NCC)C[C@@H]2c3cccc4[nH]cc(c34)C[C@H]21	0.458% [at 46 µM] (inactive)
O=C1c2ccccc2C(=O)c2cc(Cl)ccc21	-0.0102% [at 3.72 µM] (inactive)
CN(C)C(C)(C)CO	-0.0772% (inactive)
CCCCCc1cccc(=O)o1	0.551% (inactive)
O=C(O)CCCCCC(=O)O	0.057% (inactive)

SMILES	fluorescence, % of fluorescent control
CCCCCC(C)O (configuration not stated)	0.008% (inactive)
CC1=C(C(=O)O)N2C(=O)[C@@H](NC(=O)[C@H](N)c3ccccc3)[C@H]2SC1	0.514% [at 46 µM] (inactive)
CC(=O)C1C(=O)C=C(C)OC1=O (configuration not stated)	0.52% (inactive)
CCC(C)C(=O)OCCc1ccccc1 (configuration not stated)	-0.0844% (inactive)
CCC(C)OC(C)CC (configuration not stated)	0.0799% [at 95.7 µM] (inactive)
N#CCC(=O)NN	0.659% [at 46 µM] (inactive)
OCCN1CCOCC1	0.0546% (inactive)
O=C1CCC(=O)N1Cl	-0.194% (inactive)
CCCC(=O)Nc1ccc(OCC(O)CNC(C)C)c(C(C)=O)c1 (configuration not stated)	0.175% [at 18.6 µM] (inactive)
OC[C@@H](O)C(O)[C@@H](O)CO (some centres not stated)	-0.0034% [at 95.7 µM] (inactive)
O=C(CN1CCNCC1)NC1CCCCC1	-0.08% [at 46 µM] (inactive)
CC(=O)O[C@H]1C[C@@H]2CC[C@@]1(C)C2(C)C	0.0001% (inactive)
CN1C[C@@H]2C[C@H]1CN2c1cc2c(cc1F)c(=O)c(C(=O)O)cn2C1CC1	0.343% [at 46 µM] (inactive)
CCCCCCCCCCCCCCCCCC#N	-0.246% [at 95.7 µM] (inactive)
Nc1nnnn1-c1ccccc1	-0.193% [at 46 µM] (inactive)
Cn1c(=O)c2[nH]c(Br)nc2n(C)c1=O	0.292% [at 46 µM] (inactive)
NCCOCCN	-0.0081% (inactive)

Assay: qHTS assay to test for compound auto fluorescence at 535 nm (green) in HEK293 cell free culture (AID 720682)
Conditions: cell-free medium, green autofluorescence 485/535 nm, hits give high values; series mostly up to 91.3 µM; activity change: at the top concentration
How it was run: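 Each library compound, or DMSO control, is added by pintool to medium alone, comprising DMEM and 10% FBS. Emission at 535 nm following 485 nm excitation is quantified against fluorescein.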

SMILES	activity change
Cc1c(NC(=O)c2cccnc2)c(=O)n(-c2ccccc2)n1C	0.0113% [at 18.6 µM] (inactive)
CN(C)CC/C=C1/c2ccccc2COc2ccc(CC(=O)O)cc21	-0.0241% [at 46 µM] (inactive)
COc1cc2c(cc1OC)C(=O)C(CC1CCN(Cc3ccccc3)CC1)C2 (configuration not stated)	-0.0351% [at 46 µM] (inactive)
O=C(O)CNC(=O)CNC(=O)CNC(=O)CSC(=O)c1ccccc1	0.0376% [at 46 µM] (inactive)
O=C(CCCCC(=O)Nc1c(I)cc(I)c(C(=O)O)c1I)Nc1c(I)cc(I)c(C(=O)O)c1I	-0.095% [at 46 µM] (inactive)
CC12CCC(C1)C(C)(C)C2O (configuration not stated)	-0.119% (inactive)
C=C(C)C1CC=C(C)C(=O)C1 (configuration not stated)	-0.0701% (inactive)
O=[N+]([O-])c1c(Cl)cc(Cl)cc1Cl	0.0399% (inactive)
Cc1cc(C)c(C(=O)O)c(C)c1	0.0348% (inactive)
Cc1c(Cl)cccc1Cl	0.0383% (inactive)
ONc1ccccc1	-0.0228% [at 95.7 µM] (inactive)
N[C@@H](CSCCCO)C(=O)O	-0.0332% [at 46 µM] (inactive)
C=CCN1C[C@H](C(=O)N(CCCN(C)C)C(=O)NCC)C[C@@H]2c3cccc4[nH]cc(c34)C[C@H]21	0.0089% [at 46 µM] (inactive)
O=C1c2ccccc2C(=O)c2cc(Cl)ccc21	-0.0107% [at 3.72 µM] (inactive)
CN(C)C(C)(C)CO	-0.0439% (inactive)
CCCCCc1cccc(=O)o1	0.307% (inactive)
O=C(O)CCCCCC(=O)O	-0.0013% (inactive)

SMILES	activity change
CCCCCC(C)O (configuration not stated)	-0.0048% (inactive)
CC1=C(C(=O)O)N2C(=O)[C@@H](NC(=O)[C@H](N)c3ccccc3)[C@H]2SC1	0.0533% [at 46 µM] (inactive)
CC(=O)C1C(=O)C=C(C)OC1=O (configuration not stated)	0.149% (inactive)
CCC(C)C(=O)OCCc1ccccc1 (configuration not stated)	0.0519% (inactive)
CCC(C)OC(C)CC (configuration not stated)	-0.0126% [at 95.7 µM] (inactive)
N#CCC(=O)NN	0.0689% [at 46 µM] (inactive)
OCCN1CCOCC1	-0.133% (inactive)
O=C1CCC(=O)N1Cl	-0.0226% (inactive)
CCCC(=O)Nc1ccc(OCC(O)CNC(C)C)c(C(C)=O)c1 (configuration not stated)	-0.021% [at 18.6 µM] (inactive)
OC[C@@H](O)C(O)[C@@H](O)CO (some centres not stated)	0.0296% [at 95.7 µM] (inactive)
O=C(CN1CCNCC1)NC1CCCCC1	-0.0298% [at 46 µM] (inactive)
CC(=O)O[C@H]1C[C@@H]2CC[C@@]1(C)C2(C)C	0.0348% (inactive)
CN1C[C@@H]2C[C@H]1CN2c1cc2c(cc1F)c(=O)c(C(=O)O)cn2C1CC1	0.0199% [at 46 µM] (inactive)
CCCCCCCCCCCCCCCCCC#N	-0.149% [at 95.7 µM] (inactive)
Nc1nnnn1-c1ccccc1	0.0183% [at 46 µM] (inactive)
Cn1c(=O)c2[nH]c(Br)nc2n(C)c1=O	-0.118% [at 46 µM] (inactive)
NCCOCCN	0.0026% (inactive)

Assay: qHTS assay to test for compound auto fluorescence at 590 nm (red) in HEK293 cell free culture (AID 720683)
Conditions: cell-free medium autofluorescence, Ex540/Em590 red; series mostly up to 91.3 µM; fluorescence, % of fluorescent control: at the top concentration
How it was run: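 Red-channel autofluorescence of compounds in culture medium (DMEM, 10% FBS), no cells, measured at 540/590 nm. Rose Bengal sodium is the reference fluorophore for equivalence.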

SMILES	fluorescence, % of fluorescent control
Cc1c(NC(=O)c2cccnc2)c(=O)n(-c2ccccc2)n1C	-0.0161% [at 18.6 µM] (inactive)
CN(C)CC/C=C1/c2ccccc2COc2ccc(CC(=O)O)cc21	0.0132% [at 46 µM] (inactive)
COc1cc2c(cc1OC)C(=O)C(CC1CCN(Cc3ccccc3)CC1)C2 (configuration not stated)	0.299% [at 46 µM] (inactive)
O=C(O)CNC(=O)CNC(=O)CNC(=O)CSC(=O)c1ccccc1	0.073% [at 46 µM] (inactive)
O=C(CCCCC(=O)Nc1c(I)cc(I)c(C(=O)O)c1I)Nc1c(I)cc(I)c(C(=O)O)c1I	0.365% [at 46 µM] (inactive)
CC12CCC(C1)C(C)(C)C2O (configuration not stated)	-0.364% (inactive)
C=C(C)C1CC=C(C)C(=O)C1 (configuration not stated)	0.257% (inactive)
O=[N+]([O-])c1c(Cl)cc(Cl)cc1Cl	-0.0349% (inactive)
Cc1cc(C)c(C(=O)O)c(C)c1	0.0273% (inactive)
Cc1c(Cl)cccc1Cl	0.0251% (inactive)
ONc1ccccc1	0.18% [at 95.7 µM] (inactive)
N[C@@H](CSCCCO)C(=O)O	0.0483% [at 46 µM] (inactive)
C=CCN1C[C@H](C(=O)N(CCCN(C)C)C(=O)NCC)C[C@@H]2c3cccc4[nH]cc(c34)C[C@H]21	0.731% [at 46 µM] (inactive)
O=C1c2ccccc2C(=O)c2cc(Cl)ccc21	-0.094% [at 3.72 µM] (inactive)
CN(C)C(C)(C)CO	0.0489% (inactive)
CCCCCc1cccc(=O)o1	-0.0295% (inactive)
O=C(O)CCCCCC(=O)O	0.0774% (inactive)

SMILES	fluorescence, % of fluorescent control
CCCCCC(C)O (configuration not stated)	0.0002% (inactive)
CC1=C(C(=O)O)N2C(=O)[C@@H](NC(=O)[C@H](N)c3ccccc3)[C@H]2SC1	-0.146% [at 46 µM] (inactive)
CC(=O)C1C(=O)C=C(C)OC1=O (configuration not stated)	-0.356% (inactive)
CCC(C)C(=O)OCCc1ccccc1 (configuration not stated)	0.0038% (inactive)
CCC(C)OC(C)CC (configuration not stated)	0.117% [at 95.7 µM] (inactive)
N#CCC(=O)NN	0.0837% [at 46 µM] (inactive)
OCCN1CCOCC1	0.228% (inactive)
O=C1CCC(=O)N1Cl	0.0915% (inactive)
CCCC(=O)Nc1ccc(OCC(O)CNC(C)C)c(C(C)=O)c1 (configuration not stated)	0.214% [at 18.6 µM] (inactive)
OC[C@@H](O)C(O)[C@@H](O)CO (some centres not stated)	-0.0568% [at 95.7 µM] (inactive)
O=C(CN1CCNCC1)NC1CCCCC1	-0.489% [at 46 µM] (inactive)
CC(=O)O[C@H]1C[C@@H]2CC[C@@]1(C)C2(C)C	-0.043% (inactive)
CN1C[C@@H]2C[C@H]1CN2c1cc2c(cc1F)c(=O)c(C(=O)O)cn2C1CC1	-0.08% [at 46 µM] (inactive)
CCCCCCCCCCCCCCCCCC#N	-0.164% [at 95.7 µM] (inactive)
Nc1nnnn1-c1ccccc1	-0.514% [at 46 µM] (inactive)
Cn1c(=O)c2[nH]c(Br)nc2n(C)c1=O	0.189% [at 46 µM] (inactive)
NCCOCCN	0.0164% (inactive)
